The record followed here is PubChem BioAssay (NCATS).

Structures are written as SMILES. A number with no mark means an inactive call. Results filed as inconclusive are left out. Calls of active or inactive are those of the source. Unless noted, calls follow the shape of the dose curve; as a rule, active = well fitted curve in the direction sought with a large enough effect; inconclusive = small, poorly fitted or top-dose-only effect, or another doubt; inactive = no such curve, though single readings can be large; an effect the other way counts as inactive or inconclusive. Bounds are passed on as bounds.

The nature of assay [1]: Cell Viability - BJ (AID 421; calls by dose curve;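 also: potency is read from the fitted curve at half-maximal effect; cells exposed to compound for 40 hours at 37 °C before readout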). The conditions noted are these: BJ fibroblast viability, qHTS. In short, it runs like this:
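Luminescent ATP signal (CellTiter-Glo, 20 min at room temperature) served as the read-out of viable BJ cells after 40 hours of compound treatment. Responses were scaled between DMSO and 100 uM tamoxifen, and AC50 values were obtained by Hill modeling.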

Assay [2] can be described thus: Cell Viability - Hek293 (AID 427;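 active = compounds whose dose-response curve shows a full or clear partial loss of cell viability, called from curve shape rather than a numeric limit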;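 also: potency is read from the fitted curve at half-maximal effect; cells exposed to compound for 40 hours at 37 °C before reading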). The conditions noted are these: qHTS. In a few lines:
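Luminescent ATP read-out (CellTiter-Glo, 20 min RT) after 40 hr compound exposure at 37 °C in complete medium. Signal normalized to DMSO (basal) and 100 uM tamoxifen (100% inhibition); concentration-response fitted with the standard Hill equation to give AC50.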

Assay [3] can be described thus: Cell Viability - HepG2 (AID 433; calls by dose curve;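 also: potency is read from the fitted curve at half-maximal effect; potency for ATP loss meaning cytotoxicity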). The conditions noted are these: qHTS. In a few lines:
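Cytotoxicity read as ATP loss (CellTiter-Glo luminescence) after 40 hr compound exposure of HepG2, 1500 cells/well, 37 °C. AC50 by Hill equation; 0% set by DMSO, 100% inhibition by 100 uM tamoxifen.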
For orientation: In qHTS, concentration-response curves come from the screen itself.

Assay [4] in a line: Cell Viability - SK-N-SH (AID 435; calls by dose curve; also: potency is read from the fitted curve at half-maximal effect). The note with it: SK-N-SH neuroblastoma cell viability qHTS. In a few lines: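 qHTS cytotoxicity: CellTiter-Glo ATP luminescence after 40 h compound exposure of human neuroblastoma SK-N-SH cells at 37 °C. AC50 derived by Hill-equation fitting, with DMSO as basal and 100 uM tamoxifen as full inhibition.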
Assay [5] concerns the target Mitogen-activated protein kinase 10 (Mus musculus) (UniProt Q61831). Nature of the assay: JNK3 AlphaScreen Assay (AID 530; active = well fitted curve in either direction with a large enough effect, not every such curve was filed as active;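 also: kinase came from lysate of stimulated human HepG2 cells; signal reports phosphorylation of biotinylated GST-cJun 1-79 at Ser73 with 10 µM ATP; % is scaled to controls: 0 for no effect and ±100 for the full control effect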). In short, it runs like this:
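Kinase buffer: 20 mM Tris-HCl pH 7.6, 10 mM MgCl2, 1 mM DTT, 0.1 mM Na3VO4, 0.01% Tween-20; ATP 10 uM. Substrate biotin-GST-cJun(1-79), enzyme from activated HepG2 lysates. Detection by Ser73 phospho-antibody AlphaScreen.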
For orientation: Bead proximity is the source of the signal in Alpha formats.

Assay [6] can be described thus: Cell Viability - N2a (AID 540).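 Also: plate controls were DMSO alone for no effect and tamoxifen control for full effect; nearly all actives have a fitted effect of over 45% in size.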 The conditions noted are these: N2a mouse neuroblastoma cell viability; activity change, negative = cytotoxicity: at 92.2 µM (top of the series). In a few lines: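 In this qHTS cytotoxicity screen, ATP-dependent luciferase luminescence reports viable N2a cells after a 40 hr compound exposure in complete culture medium. Potencies are AC50 values from standard Hill equation fits.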

Assay [7] can be described thus: Cell Viability - NIH 3T3 (AID 541).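 Also: plate controls were DMSO alone for no effect and tamoxifen positive control for full effect; nearly all actives have a fitted effect of over 25% in size.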 The conditions noted are these: NIH 3T3 cell viability, qHTS; activity change, negative = cytotoxicity: at 92.2 µM (top of the series). In a few lines:
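In this cytotoxicity screen, acute toxicity is scored as an ATP drop measured by CellTiter-Glo in NIH 3T3 fibroblasts following a 40 hr, 37 °C incubation with compound.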

Assay [8] can be described thus: Cell Viability - HUV-EC-C (AID 542). Also: % is scaled to controls: 0 for no effect and ±100 for the full control effect; nearly all actives have a fitted effect of over 35% in size. In a few lines:
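Concentration-dependent ATP loss in HUV-EC-C cells is the measure. Exposure lasts 40 hr at 37 °C; luminescence follows CellTiter-Glo addition, and Hill fits give AC50.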

The nature of assay [9]: Cell Viability - H-4-II-E (AID 543). Also: % is scaled to controls: 0 for no effect and ±100 for the full control effect; nearly all actives have a fitted effect of over 35% in size. In a few lines:
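AC50 from Hill-modelled qHTS concentration-response curves. H-4-II-E rat hepatoma cells in complete medium, 40 hr exposure at 37 °C, viability by CellTiter-Glo ATP luminescence.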

A short description of assay [10]: Cell Viability - SH-SY5Y (AID 544). Also: nearly all actives have a fitted effect of over 55% in size. In short, it runs like this:
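Quantitative HTS in SH-SY5Y neuroblastoma cells, 40 hr treatment at 37 °C, ATP content by luciferase luminescence; AC50 from Hill fits.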

Assay [11] in a line: Cell Viability - Renal Proximal Tubule (AID 545). Also: nearly all actives have a fitted effect of over 40% in size. The conditions noted are these: renal proximal tubule cells viability, primary cells of rat origin; at 91.7 µM (top of the series). In short, it runs like this:
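Viability taken as intracellular ATP (CellTiter-Glo luminescence) after 40 hr, 37 °C compound treatment of primary proximal tubule cells from rat kidney, 1000 cells/well; Hill-equation fits of qHTS concentration-response data gave AC50.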

Assay [12] can be described thus: Cell Viability - Mesenchymal (AID 546).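 Also: cells exposed to compound for 40 hours before reading.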 The conditions noted are these: mesenchymal cells viability, qHTS; activity change, negative = cytotoxicity: at 91.7 µM (top of the series). In a few lines:
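CellTiter-Glo luminescence (intracellular ATP, 20 min room temperature) after 40 hr compound exposure at 37 °C of 1000 glomerulus-derived human kidney mesenchymal cells/well; AC50 values obtained by fitting qHTS concentration-response data to the Hill equation.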

Assay [13] can be described thus: Cellular Toxicity (caspase-3) HepG2 (AID 654).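 Also: cells exposed to compound for 16 hours before reading; 0% = DMSO alone and 100% = caspase signal from 100 µM tamoxifen.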 In a few lines: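 Concentration-response AC50 values reflect caspase-3/7 induction in HepG2 cells after 16 hours of compound exposure, quantified by luminescence from liberated aminoluciferin and referenced to 100 uM tamoxifen as full stimulation.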
The nature of assay [14]: Cellular Toxicity (caspase-3) Jurkat (AID 655).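 Also: cells exposed to compound for 16 h at 37 °C before reading.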 The note with it: Jurkat caspase-3 activation, luminescence, DMSO = 0%, tamoxifen = 100%; at 92.2 µM (top of the series). In a few lines: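 Luminescent Caspase-Glo 3/7 read-out (20 min, room temperature) after 16 h compound treatment at 37 C of 5000 Jurkat cells per well. AC50 derived by Hill-equation fitting, scaled between DMSO basal and 100 uM tamoxifen stimulation.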

The nature of assay [15]: Cellular Toxicity (caspase-3) HUV-EC-C (AID 656). In a few lines: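 Luminescent Caspase-Glo 3/7 readout after 16 h, 37 °C compound exposure of HUV-EC-C endothelial cells, 1000 per well, complete medium. AC50 derived by Hill fitting, with DMSO as baseline and 100 uM tamoxifen as full activation.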
A short description of assay [16]: Cellular Toxicity (caspase-3) SHSY5Y (AID 657). In a few lines: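 Luminescent Caspase-Glo 3/7 read-out, 1 hr room temperature, follows 16 hours of compound treatment of SH-SY5Y cells at 37 °C. Normalization: DMSO basal, 10 uM staurosporine as 100%; AC50 values from Hill-equation concentration-response fits.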
Assay [17] is described as follows: Cellular Toxicity (caspase-3) BJ (AID 658).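 Also: 0% = DMSO basal and 100% = 10 µM staurosporine.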 In a few lines:
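Caspase-Glo 3/7 luminescence, read 1 hr after reagent at room temperature, in normal BJ fibroblasts exposed 16 hours at 37 °C. AC50 values from Hill-equation concentration-response, scaled between DMSO basal and 10 uM staurosporine as 100%.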

Assay [18] in a line: Cellular Toxicity (caspase-3) MRC-5 (AID 659).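 Also: 0% = DMSO basal and 100% = 10 µM staurosporine.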 In a few lines: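 Luminescent Caspase-Glo 3/7 read-out (1 h, room temperature) after a 16 h, 37 °C compound exposure of MRC-5 lung fibroblasts at 1500 cells/well. Concentration-response AC50 from Hill equation; 0% DMSO, 100% 10 uM staurosporine.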
A short description of assay [19]: Cellular Toxicity (caspase-3) Mesangial (AID 660).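 Also: combined caspase 3 and 7 activity read by Caspase-Glo luminescence; cells exposed to compound for 16 h before the caspase read.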 In a few lines:
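AC50 values come from Hill-equation fits of caspase 3/7 activation, measured as Caspase-Glo luminescence in human glomerular mesangial cells exposed to compound for 16 h at 37 °C; 100% set by 100 uM tamoxifen.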

Assay [20] in a line: Cellular Toxicity (caspase-3) SK-N-SH (AID 661).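 Also: 0% = DMSO basal and 100% = 10 µM staurosporine.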 In short, it runs like this:
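Apoptosis readout in SK-N-SH neuroblastoma: Caspase-Glo 3/7 luminescence following 16 hr treatment in complete culture medium. Normalization used DMSO and 10 uM staurosporine controls.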

The nature of assay [21]: Cellular Toxicity (caspase-3) H-4-II-E (AID 663).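 Also: cells exposed to compound for 16 hr before readout.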 The conditions noted are these: Potency: caspase-3 activation. In short, it runs like this: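 Caspase 3/7 activation measured by luminescent aminoluciferin substrate cleavage after 16 hr compound treatment of H-4-II-E cells in complete medium. Increase normalized between DMSO (basal) and 100 uM tamoxifen (100%); Hill-equation AC50 from concentration-response.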

Assay [22] in a line: Cellular Toxicity (caspase-3) NIH 3T3 (AID 666). In short, it runs like this:
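Activity: caspase-3/7 induction, NIH 3T3 cells, 16 hr treatment at 37°C, luminescent Caspase-Glo detection; AC50 via Hill equation.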

Consider `CC1=C2[C@H](/C=C(\C)C(=O)O)CC[C@@H](C)[C@H]2CC1`, for which the Potency in assay [1], in assay [2], in assay [3] and in assay [4] was over 92 µM throughout. The Potency result in assay [5], in assay [7], in assay [9], in assay [10] and in [21] was “inactive” throughout. The activity change, negative = cytotoxicity in [6] was 10.9%; in assay [11] it was -15.1%; in assay [12], 9.76%. The outcome in assay [8], in assay [13], in assay [15], in assay [16], in assay [17] and in [18] was inactive. The compound was called inactive in assay [19], in assay [20] and in assay [22]. Also, the caspase-3 activation in assay [14] is 97.3% (active).
